For seven compounds, growth results are on record in PubChem BioAssay (NCI).

The structures appear in SMILES notation. Where “and” joins values, the source holds several entries; their conditions need not be identical. Identical values can stand only once. This is part of a sample that, as a whole, favours compounds with a hit. Of some 83,000 tested, about 20% had one in any assay.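 Percent growth is the endpoint: 0 to 100 indicates growth inhibition (40 means 60% inhibition), 0 means no net growth, and negative values indicate cell death.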 Calls of active or inactive are those of the source. How the source made its calls: active means growth percent below 10; inactive means the rest.

Common to all, as to assay: NCI-60 one-dose screen, 48 h (100 = growth as untreated, 0 = no growth, -100 = all killed)
Common to all, as to settings: 10 µM

The subject of test [1] is T-47D breast.
Test [2] concerns BT-549 breast.
Test [3] deals with MDA-MB-435 melanoma.
Test [4] relates to SW-620 colon.
Test [5] has as its system MCF7 breast.
Test [6] relates to HCT-116 colon.
The subject of test [7] is HCC-2998 colon.
The subject of test [8] is KM12 colon.
The test system of test [9] is MDA-MB-468 breast.

Take `Nc1nc(-c2ccccc2)cs1`: the growth in test [1] was 16.3% (inactive); in [2], 31.1% (inactive); in test [3], 67.9% (inactive); in test [4] it was 70.5% (inactive); in test [5], 39.7% (inactive); in [6], 50.7% (inactive). Moreover, the growth in [7] is 74.6% (inactive); in test [8] it was 43.1% (inactive); in [9] it was 55.1% (inactive) and 115% (inactive).

Turning to `O=C(c1ccc(-n2c(=O)[nH]c3ccccc3c2=O)cc1)N1CCOCC1`, the growth in [1] is 99.7% (inactive); in [2] it was 75.6% (inactive); in [3], 102% (inactive); in test [4], 97.1% (inactive); in test [5], 101% (inactive); in test [6] it was 99.2% (inactive). Further, the growth is 116% (inactive) in test [7], 114% (inactive) in [8] and 94.7% (inactive) in test [9].

Consider `COc1ccc([C@H]2C(C(=O)c3ccc(Cl)cc3)C3(N[C@@H]2c2ccccc2)C(=O)Nc2ccc(Cl)cc23)cc1` (stereo partly drawn), for which the growth was 9.93% (active) in [1]; 7.71% (active) in test [2]; -57.5% (active) in [3]; 4.15% (active) in [4]; -4.24% (active) in [5]; 2.1% (active) in test [6]. Besides, the growth was -59.3% (active) in test [7], -23.4% (active) in test [8] and -3.62% (active) in test [9].

Consider `COc1ccc(NC(=O)CSc2nnc(-c3ccc4nc(-c5ccc(Cl)cc5)[nH]c4c3)o2)cc1`, for which the growth in test [1] was 96.7% (inactive); in test [2], 29.9% (inactive); in test [3] it was -7.51% (active); in test [4] it was 1.97% (active); in [5], 17.1% (inactive); in test [6] it was 23.2% (inactive). For the same compound, the growth in [7] is 111% (inactive); in test [8], 60.4% (inactive); in test [9], 90.8% (inactive).

For the compound `O=C(CS(=O)(=O)c1oc(-c2ccc(Cl)cc2)nc1S(=O)(=O)c1ccc(Cl)cc1)N1CCOCC1`, the growth was -50.2% (active) in test [1]; 52.4% (inactive) in test [2]; 47% (inactive) in test [3]; -18.3% (active) in test [4]; 11.3% (inactive) in [5]; 4.36% (active) in test [6]. The growth was 51% (inactive) in test [7], 55.8% (inactive) in test [8] and -4.97% (active) in [9].

`COC[C@@H](CC(C)C)N=C1N/C(=C\c2ccc3ncsc3c2)C(=O)N1C`: the growth in [1] was -7.71% (active); in test [2] it was 7.17% (active); in test [3], 22.1% (inactive); in test [4], 2.99% (active); in [5], -23.3% (active); in test [6], 14.5% (inactive). Besides, the growth is 5.06% (active) in test [7], 9.52% (active) in [8] and -5.24% (active) in [9].

Consider `[2H]C([2H])([2H])Oc1ccc2ncc(C#Cc3cncc(C(=O)Nc4ccc(CN5CCN(C)CC5)c(C(F)(F)F)c4)c3)n2n1`, for which the growth in test [1] is -24.5% (active); in [2], -57.5% (active); in test [3] it was -67.2% (active); in test [4], -67.8% (active); in test [5] it was -61% (active); in test [6], -29.5% (active). For the same compound, the growth in test [7] is -84.8% (active); in test [8], -94.1% (active); in test [9] it was -90.3% (active).
